Our source for the inhibition values is PubChem BioAssay AID1063 (University of Pittsburgh Molecular Library Screening Center, 2008).

The whole screen tested about 200,000 compounds, of which about 18,000 (9%) were called active. Cut-off read from the data, not from the text of the source: active = inhibition above about 50%; inactive = the rest. Many of the other results were omitted from the sample, so actives are more common in it than they were.

The nature of this assay: Leishmania major promastigote growth inhibition, primary screen (AID 1063).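 Note: promastigotes grown with compound for 44 hours at 28 °C.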 Conditions: Leishmania major promastigotes, resazurin fluorescence viability; at 10 µM; hits give high values. For orientation: The colour change of resazurin is a common sign of viable cells or microbes.
Broadly, the inhibition is the change of the read-out against control, counted positive when it falls. As for `NC(=O)COc1ccc(C23CC4CC(CC(C4)C2)C3)cc1`, the inhibition is 2.36% (inactive). To `Cc1ccccc1NC(=O)Cn1c(=O)n(CC2CCCO2)c(=O)c2ccccc21` (configuration not stated) belongs -7.76% (inactive); to `Oc1ccc(Cl)cc1/C=N/c1nc2ccccc2[nH]1`, 63% (active); to `Cc1ccc2oc(=O)c3cnn(CC(=O)N(Cc4ccco4)C4CCCCC4)c3c2c1`, 22.1% (inactive). On to `Cc1cc(F)ccc1S(=O)(=O)Nc1ncnc2scc(-c3ccc(F)cc3)c12`, for which the inhibition is 64.1% (active). To `COc1ccccc1CC(=O)Nc1ccc(F)cc1F` belongs -6.42% (inactive); to `CCN1CN(Cc2ccccc2)CNC1=S`, -5.52% (inactive). As for `CC(=O)Oc1ccccc1C1=NN(C(C)=O)C(c2ccccc2)C1` (configuration not stated), the figure is -5.99% (inactive); as for `O=C(CCC(=O)c1cccs1)NCc1ccccc1`, -10.9% (inactive).

Turning to `Cc1ccc(-c2csc(NC(=O)c3cccs3)n2)cc1`, the inhibition is 3.66% (inactive). As for `CCc1nnc(NC(=O)CCCSc2nc3ccccc3[nH]2)s1`, the figure is 12.7% (inactive); as for `CCC(=O)/C(=C(/O)c1ccccc1)c1nc2ccccc2[nH]1`, -5.9% (inactive). To `CSc1ccc(S(=O)(=O)NCc2ccc(Cl)cc2)cc1` belongs -1.27% (inactive). Take `COc1ccccc1N(CC(=O)Nc1ccc(C(F)(F)F)cc1)S(C)(=O)=O`: the inhibition was 1.92% (inactive). As for `O=C(CSCc1ccc(Cl)cc1)N1CCN(Cc2ccc3c(c2)OCO3)CC1`, the figure is 90.7% (active); as for `CNc1nc2c(C)cccn2c(=O)c1C=Nc1ccc(OC)cc1`, 1.72% (inactive). To `CCOC(=O)NC(=O)/C(C#N)=C\c1ccccc1` belongs -7% (inactive).

On to `O=C(NCCOc1ccccc1)c1ccccc1`, for which the inhibition is -1.77% (inactive). To `O=[N+]([O-])c1c(NCCO)cc(Sc2nc3ccccc3s2)c2nonc12` belongs 61.2% (active); to `O=c1c2ccccc2c(-c2ccccc2)nn1-c1ccccn1`, -0.99% (inactive); to `COc1ccc(-c2csc(Nc3ccc(O)cc3)n2)cc1`, 23% (inactive). With `COc1cccc(-c2nn(-c3ccccc3)cc2/C=C(\C#N)C(=O)NCCCn2ccnc2)c1`, the inhibition is 100% (active). To `COc1cccc(Cn2cnc3c([N+](=O)[O-])c(C)c(C)cc32)c1` belongs 12.1% (inactive). For `COc1cc(C(=O)NCc2ccc(-n3cccc3)cc2)cc(OC)c1OC`, the inhibition is 23% (inactive).

`Cc1nccc(-c2ccc(-n3c(C)ccc3C)cc2)n1`: the inhibition was 41.6% (inactive). To `COCCNc1nc2nonc2nc1N1CCCC1c1nccs1` (configuration not stated) belongs -4.44% (inactive); to `COc1ccccc1N1CCN(C(=O)c2c(-c3c(Cl)cccc3Cl)noc2C)CC1`, 98.5% (active); to `CCOc1ccc(C(=O)Nc2nccs2)cc1[N+](=O)[O-]`, 48.5% (inactive). In the case of `CN(C)CCCN1C(=O)CSC1c1ccc([N+](=O)[O-])cc1` (configuration not stated), the inhibition is 46.8% (inactive). As for `N#CC1=C(N)N(c2ccccc2)C2=C(C(=O)CCC2)C1c1ccccc1` (configuration not stated), the figure is 69.2% (active); as for `COc1ccccc1NC(=O)COc1ccc(C(=O)OCC(=O)N(C(C)C)C(C)C)cc1OC`, -1.06% (inactive); as for `CC1COc2ccccc2N1C(=O)c1cccnc1Cl` (configuration not stated), -4% (inactive). Turning to `O=C(NNC(=S)NCCCN1CCOCC1)c1ccncc1`, the inhibition was -2.18% (inactive).

On to `COc1ccc(S(=O)(=O)N(C)CC(=O)N2CCCC2)cc1Cl`, for which the inhibition is -0.12% (inactive).

`CCCCCCCC1(C)NC(=O)N(CC(=O)Nc2cc(C)on2)C1=O` (configuration not stated): the inhibition is 20.5% (inactive). Turning to `COc1ccc(C2=NN(C(=O)CCC(=O)O)C(c3cccs3)C2)cc1OC` (configuration not stated), the inhibition is -5.57% (inactive). With `COc1cc2c(cc1OC)CC1(CCCCC1)N=C2`, the inhibition is 6% (inactive).

On to `COc1cc(OC)cc(-c2nc(=S)n3ccsc3n2)c1`, for which the inhibition was -3.3% (inactive). As for `O=C(Cc1c(F)cccc1Cl)Nc1ccc(-n2cnnn2)cc1`, the figure is 1% (inactive). In the case of `CC1=NN(C(=O)c2ccc(Br)cc2)C(O)(c2ccccc2)C1` (configuration not stated), the inhibition was -9.77% (inactive). As for `CN(CCc1cn[nH]c1)C(=O)CC1C(=O)NCCN1Cc1cccc(Oc2ccccc2)c1` (configuration not stated), the figure is 0.64% (inactive); as for `Cc1c(Br)cc(C(=O)N2CCCCCC2)c(C)c1C`, 79% (active). To `COCCn1c(-c2ccc(OC)c(OC)c2)nc2ccccc21` belongs 11.3% (inactive); to `CCN(C(=O)c1ccc(Br)cc1)c1ccccc1`, 3.92% (inactive). As to `COc1ccc([N+](=O)[O-])cc1N(CC(O)Cn1nnc2ccccc21)S(=O)(=O)c1ccc(C)cc1` (configuration not stated), the inhibition was 99% (active). On to `O=C(CN1CCN(c2nc(-c3ccccc3)cs2)CC1)NCc1ccc2c(c1)OCO2`, for which the inhibition was 1.96% (inactive).

As for `OCCC1CN(Cc2ccc(Oc3ncccn3)cc2)CCN1CCc1ccccc1` (configuration not stated), the inhibition was 59.6% (active).

For the compound `CC1(C)OC(=O)C(=CSc2ccc(C(C)(C)C)cc2)C(=O)O1`, the inhibition was -9.81% (inactive). As for `COc1ccc(-c2[nH]ncc2CN(C)Cc2cc(C)[nH]n2)c(F)c1`, the figure is -3.28% (inactive); as for `C=CCn1c2ccccc2c2nnc(SC(CC)C(=O)Nc3nc(C)c(C(=O)OCC)s3)nc21` (configuration not stated), 62.5% (active). For the compound `CC1CCC(C(C)C)C(=O)/C1=C\c1ccc(NC(=O)CCC(=O)O)cc1` (configuration not stated), the inhibition was 4.09% (inactive). As for `COc1cc(SC)ccc1C(=O)Nc1cc(C)ccn1`, the inhibition is 25.5% (inactive). As to `OCCC1CN(Cc2cccc(O)c2)CCN1CCc1ccccc1` (configuration not stated), the inhibition was -0.63% (inactive). To `CNC(=O)NC(=O)C(OC(=O)c1cccc(S(=O)(=O)N2CCCCC2)c1)c1ccccc1` (configuration not stated) belongs 63.2% (active); to `COc1ccc(Cl)cc1NC(=O)NC(C)C(C)(C)C` (configuration not stated), 16.3% (inactive). To `OCCC#Cc1ccc(CN2CCN(Cc3ccsc3)C(CCO)C2)cc1` (configuration not stated) belongs -0.59% (inactive). To `Cc1ccc(C(C[N+](=O)[O-])c2c(C)cc3ccccn23)cc1` (configuration not stated) belongs 100% (active); to `COC(=O)c1cccc([N+](=O)[O-])c1CS(=O)(=O)c1ccc(C)cc1`, -1.5% (inactive). Turning to `COc1ccc(-c2nn(-c3ccccc3)cc2C(=O)Nc2nccs2)cc1OC`, the inhibition is 21.8% (inactive). On to `Cc1c(Br)c([N+](=O)[O-])nn1CC(=O)Nc1sc2c(c1C(=O)OC(C)C)CCC(C)C2` (configuration not stated), for which the inhibition was -5.92% (inactive). As for `CCOCCCNC(=O)C(NC(=O)c1ccccc1O)c1ccccc1` (configuration not stated), the figure is -1.57% (inactive); as for `CCCC1=Nc2cc(C(=O)NCc3ccco3)ccc2Sc2ccccc21`, 91.3% (active); as for `CCn1nc(C)c(CN2CCN(Cc3ccc(OC)c(C)c3C)C(CCO)C2)c1C` (configuration not stated), 5.83% (inactive).

Take `Cc1noc(C)c1S(=O)(=O)N(CC(=O)NCc1ccc(Cl)cc1)c1ccc2c(c1)OCO2`: the inhibition was -4.31% (inactive).

Take `CCC(=O)NC(=Nc1nc2ccccc2s1)NC(=O)CC`: the inhibition is 8.31% (inactive). For `COc1ccc(NC(=S)Nc2ccccc2Cl)cn1`, the inhibition was 6.52% (inactive). Regarding `CC(=O)NC1=NN(C(C)=O)C(C)(c2ccc(C)cc2)S1` (configuration not stated), the inhibition is 63.1% (active). As for `N/C(=N\OC(=O)c1ccc2c(c1)OCO2)c1ccc(Br)cc1`, the figure is 1.57% (inactive); as for `Cn1c(SCC(=O)NC2CCCCC2)nnc1-c1ccc(N)cc1`, -1.08% (inactive); as for `CCOc1ncccc1C(=O)OCC(=O)NC1CC1`, 4.89% (inactive).

With `Cc1ccc(C(=O)NC(=S)Nc2ccc(N3CCOCC3)cc2)cc1`, the inhibition was -0.73% (inactive). To `COc1ccccc1NC(=O)/C=C/C(=O)O` belongs -7.02% (inactive); to `O=C(NCC1CCCO1)c1ccc2ccccc2n1` (configuration not stated), -4.29% (inactive); to `Cc1ccc(C(=O)N/C(=C/c2cccs2)C(=O)NCC2CCCO2)cc1` (configuration not stated), -3.66% (inactive). To `O=C(/C=C/c1ccc(F)cc1)Nc1cccc(S(=O)(=O)Nc2cccc(C(F)(F)F)c2)c1` belongs 50.4% (active); to `CC(=O)N1CCc2cc(Br)cc(S(=O)(=O)CCC(=O)Nc3c(C)n(C)n(-c4ccccc4)c3=O)c21`, -1.11% (inactive). To `Cc1ccc(-n2[nH]c(C)c(/C=N/N3C(=O)c4cccc5cccc(c45)C3=O)c2=O)cc1` belongs -6.15% (inactive); to `COCc1[nH]nc2c1C(C1C=CCCC1)C(C#N)=C(N)O2` (configuration not stated), 45.2% (inactive). For the compound `Nc1c(C(=O)NCc2ccccc2)nnn1Cc1cccc(Cl)c1`, the inhibition was -2.28% (inactive).

With `CCCOc1ccc(NC(=O)CC2C(=O)N(C)C(=S)N2Cc2ccc3c(c2)OCO3)cc1` (configuration not stated), the inhibition is 3.31% (inactive). As to `O=C(CSc1ccc(C(F)(F)F)cc1[N+](=O)[O-])NCCOc1ccccc1`, the inhibition was -4.83% (inactive). `COc1ccc(CCN=C2SCC(=O)N2Cc2ccccc2)cc1OC`: the inhibition was 20.8% (inactive). As for `CCOC(=O)C1(CCOC)CCN(Cc2ccc(C(=O)OC)cc2)CC1`, the figure is 81.1% (active). To `CN1CCN(/N=C2/C(=O)Nc3ccc([N+](=O)[O-])cc32)CC1` belongs -2.49% (inactive); to `Cc1sc2c(c1C)c(=O)n(-c1ccccc1)c(=O)n2CC(=O)NCC1CCCO1` (configuration not stated), -0.67% (inactive); to `CC(OC(=O)CN1C(=O)C2CCCCC2C1=O)C(=O)Nc1ncc(Cl)cc1Cl` (configuration not stated), -6.88% (inactive). To `CCOc1ccc(C(CC(=O)O)n2cnnn2)cc1OC` (configuration not stated) belongs -5.12% (inactive); to `COCCCNC(NC(=O)c1ccc(OC)cc1)C(Cl)(Cl)Cl` (configuration not stated), -5.56% (inactive).

With `COC(=O)c1ccc(CN2CCC(CO)(Cc3ccc(OC)cc3)CC2)cc1`, the inhibition was 86.4% (active).

On to `C/C(=N/Nc1ccc(Cl)cc1)c1cnnc(-c2ccccc2)n1`, for which the inhibition was 2.35% (inactive).

For `OCC1(Cc2ccccc2C(F)(F)F)CCN(Cc2cccc3cnccc23)CC1`, the inhibition was 88.2% (active). As for `O=C(c1cn(-c2ccccc2)nc1-c1cccnc1)N1CCCCC1`, the figure is -1.11% (inactive). To `CSc1ccccc1C(=O)NCc1ccccc1` belongs -0.25% (inactive). With `CC1(C)CC(=O)c2cnc3nc4ccccc4n3c2C1`, the inhibition was 0.4% (inactive). In the case of `Cc1cccc(NC(=O)c2cccc(C(F)(F)F)c2)c1`, the inhibition is 13.2% (inactive).

Turning to `Cc1ccc(S(=O)(=O)N2CCN(Cc3cccc(C)c3O)CC2)cc1`, the inhibition was -1.84% (inactive). As for `Cn1c(=O)c2c(nc(N/N=C/c3cccs3)n2Cc2ccc(Br)cc2)n(C)c1=O`, the figure is 60.3% (active).
